The values that follow come from PubChem BioAssay (EPA / NIEHS).

Read-out in experiment [1]: Vascular cell adhesion molecule 1 (VCAM1), VCAM1 (gene 7412)
In words: BSK_4H_VCAM1: BioMAP Diversity Plus: 4H Assay for Vascular cell adhesion molecule 1 (VCAM1) Biomarker Activity (AID 2283033). The settings on record: primary human endothelial cells (HUVEC); actives raise or lower the signal. An outline of the steps: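 ELISA read-out of VCAM-1 on human umbilical vein endothelium 24 hours after chemical dosing; gain or loss of signal was fitted relative to DMSO, with sulforhodamine B staining of parallel cultures flagging overt cytotoxicity.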

Read-out in experiment [2]: Interferon-gamma inducible Protein 10 (IP10), CXCL10 (gene 3627)
In words: BSK_BE3C_IP10: BioMAP Diversity Plus: BE3C Assay for Interferon-gamma inducible Protein 10 (IP10) Biomarker Activity (AID 2283034). The settings on record: primary human bronchial epithelial cells; actives raise or lower the signal. An outline of the steps:
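Chemical is dosed onto human lung bronchial epithelial primary cells, cultures are incubated 24 h, and IP-10 is then quantified by ELISA. Gain or loss of signal is fitted in both directions relative to DMSO.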

Read-out in experiment [3]: Monokine induced gamma interferon (MIG), CXCL9 (gene 4283)
The experiment can be described thus: BSK_BE3C_MIG: BioMAP Diversity Plus: BE3C Assay for Monokine induced gamma interferon (MIG) Biomarker Activity (AID 2283035).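 Also: MIG protein measured by ELISA in BE3C cultures after 24 h of dosing.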 The settings on record: primary human bronchial epithelial cells; actives raise or lower the signal. The procedure, abridged: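 MIG level was determined by ELISA after 24 h chemical treatment of primary human bronchial epithelial cells. Values were fitted bidirectionally with DMSO as the negative control and activity baseline.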

Read-out in experiment [4]: Plasminogen activator inhibitor-1 (PAI1), SERPINE1 (gene 5054)
The experiment can be described thus: BSK_BE3C_PAI1: BioMAP Diversity Plus: BE3C Assay for Plasminogen activator inhibitor-1 (PAI1) Biomarker Activity (AID 2283037). To be noted: primary human bronchial epithelial cells; actives raise or lower the signal. An outline of the steps: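 Primary human lung bronchial epithelial cells; chemical dosing; 24 h; PAI-1 measured by ELISA; bidirectional fit referenced to DMSO as negative control.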

Read-out in experiment [5]: urokinase plasminogen activator (uPA), PLAU (gene 5328)
The experiment can be described thus: BSK_BE3C_uPA: BioMAP Diversity Plus: BE3C Assay for urokinase plasminogen activator (uPA) Biomarker Activity (AID 2283038).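 As to outcome: uPA protein level quantified by ELISA in cell cultures; uPA read one day after compound addition.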 The settings on record: primary human bronchial epithelial cells; actives raise or lower the signal. An outline of the steps:
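ELISA read-out of uPA in human lung primary bronchial epithelial cultures, 24 h post-dosing. Gain or loss of signal fitted bidirectionally relative to DMSO baseline; cytotoxicity checked in parallel cultures via SRB total protein stain.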

Read-out in experiment [6]: Urokinase-type plasminogen activator receptor (uPAR), PLAUR (gene 5329)
In words: BSK_BE3C_uPAR: BioMAP Diversity Plus: BE3C Assay for Urokinase-type plasminogen activator receptor (uPAR) Biomarker Activity (AID 2283039).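 Also: uPAR protein level measured by ELISA on the cells; cells exposed to compound for one day before measurement.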 To be noted: primary human bronchial epithelial cells; actives raise or lower the signal. An outline of the steps: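 Human bronchial epithelial primary cells; chemical exposure 24 h; uPAR by ELISA; bidirectional fit vs DMSO control.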

Read-out in experiment [7]: Interleukin-6 (IL6), IL6 (gene 3569)
The experiment can be described thus: BSK_CASM3C_IL6: BioMAP Diversity Plus: CASM3C Assay for Interleukin-6 (IL6) Biomarker Activity for (AID 2283040). To be noted: primary human coronary artery smooth muscle cells; actives raise or lower the signal.

Read-out in experiment [8]: Tissue plasminogen activator (tPA), PLAT (gene 5327)
In words: BSK_BE3C_tPA: BioMAP Diversity Plus: BE3C Assay for Tissue plasminogen activator (tPA) Biomarker Activity (AID 2283041).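 As to outcome: tPA level quantified by ELISA one day after compound addition.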 To be noted: primary human bronchial epithelial cells; actives raise or lower the signal. The procedure, abridged:
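Primary human lung bronchial epithelial cultures receive test chemical; after 24 h, tPA is quantified by ELISA, and gain or loss of signal is fitted bidirectionally relative to DMSO baseline.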

Read-out in experiment [9]: Interleukin-8 (IL8), CXCL8 (gene 3576)
The experiment can be described thus: BSK_CASM3C_IL8: BioMAP Diversity Plus: CASM3C Assay for Interleukin-8 (IL8) Biomarker Activity (AID 2283042).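 Also: IL-8 protein level quantified by ELISA.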 The settings on record: primary human coronary artery smooth muscle cells; actives raise or lower the signal.

Read-out in experiment [10]: Human Leukocyte Antigen - DR isotype (HLADR), HLA-DRA (gene 3122)
The experiment can be described thus: BSK_CASM3C_HLADR: BioMAP Diversity Plus: CASM3C Assay for Human Leukocyte Antigen - DR isotype (HLADR) Biomarker Activity (AID 2283043).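 Also: cell-surface HLA-DR protein level quantified by ELISA.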 To be noted: primary human coronary artery smooth muscle cells; actives raise or lower the signal.

Read-out in experiment [11]: Macrophage colony-stimulating factor (MCSF), CSF1 (gene 1435)
The experiment can be described thus: BSK_CASM3C_MCSF: BioMAP Diversity Plus: CASM3C Assay for Macrophage colony-stimulating factor (MCSF) Biomarker Activity (AID 2283044).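 Also: M-CSF protein amount quantified by ELISA after 24 h exposure.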 The settings on record: primary human coronary artery smooth muscle cells; actives raise or lower the signal.

Read-out in experiment [12]: Low-density lipoprotein receptor (LDLR), LDLR (gene 3949)
The experiment can be described thus: BSK_CASM3C_LDLR: BioMAP Diversity Plus: CASM3C Assay for Low-density lipoprotein receptor (LDLR) Biomarker Activity (AID 2283045).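 Also: LDLR protein level on the cell surface quantified by ELISA.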 To be noted: primary human coronary artery smooth muscle cells; actives raise or lower the signal.

Read-out in experiment [13]: Monocyte Chemoattractant Protein-1 (MCP1), CCL2 (gene 6347)
The experiment can be described thus: BSK_CASM3C_MCP1: BioMAP Diversity Plus: CASM3C Assay for Monocyte Chemoattractant Protein-1 (MCP1) Biomarker Activity (AID 2283046).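 Also: MCP-1 level quantified by ELISA 24 h after dosing.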 To be noted: primary human coronary artery smooth muscle cells; actives raise or lower the signal.

The nature of experiment [14]: BSK_CASM3C_Proliferation: Cell Proliferation Assessment in the BioMAP Diversity Plus: CASM3C Assay (AID 2283047).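 Also: sulforhodamine B total protein stain as relative cell number at 560 nm; sub-confluent cells exposed 48 h before staining; fitted both ways against DMSO so gain or loss of cell number.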 To be noted: primary human coronary artery smooth muscle cells.
Read-out in experiment [15]: Monokine induced gamma interferon (MIG), CXCL9 (gene 4283)
The experiment can be described thus: BSK_CASM3C_MIG: BioMAP Diversity Plus: CASM3C Assay for Monokine induced gamma interferon (MIG) Biomarker Activity (AID 2283048).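 Also: MIG protein level measured by ELISA.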 To be noted: primary human coronary artery smooth muscle cells; actives raise or lower the signal.

Read-out in experiment [16]: serum amyloid A (SAA), SAA1 (gene 6288)
The experiment can be described thus: BSK_CASM3C_SAA: BioMAP Diversity Plus: CASM3C Assay for serum amyloid A (SAA) Biomarker Activity (AID 2283049).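 Also: SAA protein level quantified by ELISA.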 The settings on record: primary human coronary artery smooth muscle cells; actives raise or lower the signal.

Experiment [17] in a line: BSK_CASM3C_SRB: Viability Assessment in the BioMAP Diversity Plus: CASM3C Assay (AID 2283050).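 Also: total protein by SRB staining as cytotoxicity measure in parallel cultures; cells exposed to compound for 24 h.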 To be noted: primary human coronary artery smooth muscle cells.
Read-out in experiment [18]: Thrombomodulin, THBD (gene 7056)
The experiment can be described thus: BSK_CASM3C_Thrombomodulin: BioMAP Diversity Plus: CASM3C Assay for Thrombomodulin Biomarker Activity (AID 2283051).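 Also: thrombomodulin protein level measured by ELISA 24 h after dosing.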 To be noted: primary human coronary artery smooth muscle cells; actives raise or lower the signal.

Read-out in experiment [19]: Tissue Factor, F3 (gene 2152)
In words: BSK_CASM3C_TissueFactor: BioMAP Diversity Plus: CASM3C Assay for Tissue Factor Biomarker Activity (AID 2283052).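 Also: cell surface tissue factor protein level read by ELISA.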 To be noted: primary human coronary artery smooth muscle cells; actives raise or lower the signal.

“And” between values parts separate entries of the source, which are not always exact repeats. Identical values can stand only once. A structure can be active in one record and inactive in another. The source made the active and inactive calls. The calls were made as follows: active = hit-call score of the fitted dose curve at least 0.9, where 1 is the maximum; inactive = score below 0.9.

The AC50 is the midpoint of the concentration-response curve, whichever way the signal moves. With `[Cd+2].[Cl-].[Cl-]`, the AC50 in experiment [1] was 31.6 µM (active) and 27.1 µM (active); in [2] it was 20 µM (active); in experiment [4] it was 3.97 µM (active); in experiment [5], 29.9 µM (active); in experiment [7], 4.02 µM (active) and 2.92 µM (active); in [8] it was 26 µM (active). For the same compound, the AC50 in experiment [10] was 9.22 µM (active) and 6.47 µM (active); in [11] it was 6.22 µM (active) and 3.72 µM (active); in experiment [12] it was 6.42 µM (active) and 6.31 µM (active); in [13], 7.14 µM (active) and 4.39 µM (active); in [14], 2.7 µM (active) and 2.27 µM (active); in experiment [15], 4.6 µM (active) and 4.58 µM (active). For the same compound, the AC50 in [16] was 3.68 µM (active) and 2.71 µM (active); in [17], 15.4 µM (active) and 15.2 µM (active); in experiment [19], 5.81 µM (active) and 8.45 µM (active). Moreover, the result in [2], in experiment [3], in [4], in experiment [5], in [6] and in experiment [8] was inactive. The outcome in experiment [9] and in experiment [18] was inactive.
